Data: PubChem BioAssay (NCI)
About 83,000 compounds went through this panel and 20% of them were active in at least one assay; those are over-represented in the sample as a whole.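 Negative percent growth values reflect cell death: -40 means 40% of the cells present at the start died, and -100 means all died.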 The source made the active and inactive calls. How the source made its calls: active means growth percent below 10; inactive means the rest.

Columns and labels:
Experiment in all cases: NCI-60 one-dose screen, 48 h (100 = growth as untreated, 0 = no growth, -100 = all killed)
Conditions in all cases: 10 µM unless noted
[1] = tested on: HCT-15 colon
[2] = tested on: HT29 colon
[3] = tested on: SNB-75 CNS
[4] = tested on: SNB-19 CNS
[5] = tested on: U251 CNS
[6] = tested on: PC-3 prostate
[7] = tested on: SK-MEL-5 melanoma
[8] = tested on: UACC-62 melanoma
[9] = tested on: LOX IMVI melanoma
[10] = tested on: SK-MEL-28 melanoma
[11] = tested on: SK-MEL-2 melanoma
[12] = tested on: EKVX NSCLC
[13] = tested on: SN12C renal
[14] = tested on: UO-31 renal
[15] = tested on: TK-10 renal
[16] = tested on: ACHN renal
[17] = tested on: CAKI-1 renal
[18] = tested on: A498 renal
[19] = tested on: CCRF-CEM leukemia
[20] = tested on: MOLT-4 leukemia

Measured: growth

C#CCn1cnc2cnc(Nc3cccc(NC(=O)CCl)c3)nc21
active: [1] 6.26% [6.25 µM] | [2] 0.208% [6.25 µM] | [3] -28.7% [6.25 µM] | [5] -49.2% [6.25 µM] | [7] -59.4% [6.25 µM] | [8] -23.1% [6.25 µM] | [9] -48.6% [6.25 µM] | [11] -14.1% [6.25 µM] | [13] 6.82% [6.25 µM] | [14] -71.1% [6.25 µM] | [15] -5.69% [6.25 µM] | [16] -39.9% [6.25 µM] | [17] -34.2% [6.25 µM] | [18] -42.2% [6.25 µM] | [19] 1.51% [6.25 µM] | [20] 0.772% [6.25 µM]
inactive: [4] 11.5% [6.25 µM] | [6] 18.9% [6.25 µM] | [10] 14.5% [6.25 µM] | [12] 69.1% [6.25 µM]

COc1ccc2c(c1)CCNC21C(=O)Nc2c(Br)cc(Br)cc21 (stereo not given)
inactive: [1] 104% | [2] 104% | [3] 70.6% | [4] 91.5% | [5] 96.7% | [6] 97.9% | [7] 98.4% | [8] 86.6% | [9] 102% | [10] 101% | [11] 106% | [12] 78.7% | [13] 92.5% | [14] 62.1% | [15] 106% | [16] 93.7% | [17] 82.8% | [18] 67% | [19] 113% | [20] 95.9%

c1cc(NCCCCN2CCOCC2)c2ccc3c(ccc4c(NCCN5CCOCC5)ccnc43)c2n1
inactive: [1] 70.7% | [2] 83.1% | [3] 86.8% | [4] 68.2% | [5] 92.4% | [6] 57.2% | [7] 98.7% | [8] 98.9% | [9] 45.9% | [10] 94% | [11] 99.2% | [12] 94.8% | [13] 64.8% | [14] 64.7% | [15] 143% | [16] 60.2% | [17] 64.2% | [18] 86.1% | [19] 36.9% | [20] 43.2%

N=c1c2c(-c3ccccc3)c(-c3ccccc3)oc2ncn1NC(=O)c1cccnc1
inactive: [1] 95.6% | [2] 104% | [3] 105% | [4] 96.4% | [5] 102% | [6] 93.6% | [7] 93.4% | [8] 104% | [9] 95% | [10] 119% | [11] 111% | [12] 96.1% | [13] 102% | [14] 75.9% | [15] 112% | [16] 109% | [17] 93.8% | [18] 73.6% | [19] 84% | [20] 89.9%

O=C(Nc1ccc2ccccc2c1)c1cc2ccccc2cc1O
inactive: [1] 85.9% | [2] 98.9% | [3] 103% | [4] 97.9% | [5] 87.2% | [6] 78% | [7] 86.7% | [8] 72.5% | [9] 94.4% | [10] 89.1% | [11] 79.3% | [12] 99.7% | [13] 89.2% | [14] 58.8% | [15] 103% | [16] 89.2% | [17] 87.1% | [18] 90.4% | [19] 75% | [20] 82.2%

[Cu+].[NH-][C@H]1C[N-]C(=O)[C@H]([C@H]2CCN=C(N)N2)[N-]C(=O)/C(=C\NC(N)=O)[N-]C(=O)[C@H](CNC(=O)C[C@@H](N)CCCN)[N-]C(=O)[C@H](CO)[N-]C1=O
inactive: [1] 100% | [2] 104% | [3] 88.2% | [4] 103% | [5] 101% | [6] 96% | [7] 109% | [8] 92.1% | [9] 98.7% | [10] 110% | [11] 108% | [12] 109% | [13] 103% | [14] 86.8% | [15] 98.1% | [16] 108% | [17] 87.8% | [18] 85.7% | [19] 99.9% | [20] 102%

O=C(CN1C(=O)S/C(=C\C(Cl)=C\c2ccccc2)C1=O)NC1C=CS(=O)(=O)C1 (stereo not given)
inactive: [3] 19% | [4] 40.4% | [5] 16.9% | [6] 19.7% | [7] 17.1% | [12] 17.7% | [17] 16.9% | [18] 97.2%
active: [1] -18.1% | [2] -6.75% | [8] -19.2% | [9] -73.5% | [10] -9.63% | [11] 9.43% | [13] -13.2% | [14] -78% | [15] -14.7% | [16] -57.5% | [19] 7.5% | [20] 4.12%

Cn1cc(-c2csc(-c3c[nH]c4ccc(F)cc34)n2)c2cnccc21
inactive: [4] 14.3% | [6] 20.5% | [18] 74.8%
active: [1] -69.7% | [2] -52.6% | [3] -89.1% | [5] -74.6% | [7] -97% | [8] -78.5% | [9] -90.4% | [10] -95.9% | [11] -66.4% | [12] -28.4% | [13] -48.5% | [14] -75.3% | [15] -28% | [16] -54% | [17] -57.8% | [19] -32.3% | [20] -34.7%

COc1cc(-c2nn(-c3cccc(NC(=O)CCN4CCN(C)CC4)c3)cc2-c2ccncc2)ccc1Cl
inactive: [1] 21.2% | [4] 44% | [5] 21.5% | [6] 14% | [8] 28.2% | [10] 16.9% | [12] 47.1% | [13] 33.3% | [14] 41.5% | [15] 39.2% | [16] 51.7% | [17] 38.7% | [18] 14.1% | [20] 12.7%
active: [2] -17.4% | [3] -5.41% | [7] 8.48% | [9] -16% | [11] 2.29% | [19] 9.08%

CCOC(=O)C1=C(C)N=C2SC=C(c3ccc(F)cc3)N2[C@H]1c1cn(-c2ccccc2)nc1-c1ccc(Cl)cc1
inactive: [1] 92.9% | [2] 101% | [3] 78.2% | [4] 92.1% | [5] 88% | [6] 80.7% | [7] 96.4% | [8] 81.6% | [9] 95.7% | [10] 106% | [11] 97.4% | [12] 88.4% | [13] 98.6% | [14] 85.1% | [15] 93.6% | [16] 101% | [17] 84.1% | [18] 89.7% | [19] 95.5% | [20] 78.3%

O=C(NNc1ccccc1)c1ncc[nH]1
inactive: [1] 34.8% | [2] 54.9% | [3] 85.2% | [4] 96.5% | [5] 78.6% | [6] 71.9% | [7] 85% | [8] 10.9% | [10] 40.7% | [11] 78.2% | [12] 60.2% | [13] 72% | [14] 12.3% | [15] 77.9% | [16] 14.5% | [18] 98.3% | [19] 32.7% | [20] 27.3%
active: [9] 1.27% | [17] 3.43%

COc1cccc(NC(=O)c2sc3nc(C)c(C(O)c4ccccc4)cc3c2N)c1 (stereo not given)
active: [5] 8.92% | [7] -17.2% | [18] -0.498%
inactive: [1] 14.6% | [2] 13.3% | [3] 54.2% | [4] 27.6% | [6] 23.5% | [8] 32% | [9] 36.1% | [10] 64.9% | [11] 37.8% | [12] 47.7% | [13] 18.5% | [14] 48% | [15] 50.8% | [16] 30.9% | [17] 35.1% | [19] 14.3% | [20] 11.8%

COc1c(O)c(O)cc2c3c(oc12)CC(c1ccc2c(c1)OCO2)CC3=O (stereo not given)
inactive: [1] 42.1% | [2] 93.4% | [3] 84.5% | [4] 77.8% | [5] 76.2% | [6] 76.1% | [7] 31.4% | [9] 25.3% | [10] 47% | [11] 69.6% | [12] 65.2% | [13] 82.2% | [14] 44.7% | [15] 101% | [16] 29.7% | [17] 72% | [18] 97.9% | [19] 56.7% | [20] 43.5%
active: [8] 4.1%

Fc1ccccc1-c1cnn2cc(-c3ccccc3)cnc12
inactive: [1] 90.5% | [2] 105% | [3] 81.7% | [4] 94.1% | [5] 98.9% | [6] 88.5% | [7] 101% | [8] 91.5% | [9] 98.7% | [10] 113% | [11] 107% | [12] 103% | [13] 92.1% | [14] 85.6% | [15] 104% | [16] 101% | [17] 88.8% | [18] 87.8% | [19] 93.3% | [20] 98.1%

Cc1ccc(Nc2nc(-c3cc(O)c(C)c(C)c3O)cs2)cc1
inactive: [1] 76.7% | [2] 112% | [3] 102% | [4] 110% | [5] 97.2% | [6] 71% | [7] 97.6% | [8] 92.7% | [9] 75.1% | [10] 115% | [11] 105% | [12] 97.4% | [13] 97% | [14] 89.7% | [15] 120% | [16] 99.1% | [17] 92.7% | [18] 123% | [19] 14.8% | [20] 26.5%
